According to the supplement of paper PMC6555819:

Legend:
Experiment in all cases: PBM binding z-score (relative to random genomic background probes); higher = stronger binding; sequences stand for … in GC…GCGATTGACAGCGTAGAATGAAGG
[1] = test system: PPARg:RXRa DBDmut IVT, anti-RXR (DBD mutation: RXRa K156A/R161A, NR concentration 270 nM, RXRa partner concentration 90 nM)
Summary of the method: (§1)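 The probes on custom Agilent 4×180K protein-binding microarrays were double-stranded, with 34-nt variable regions bearing direct-repeat seeds, single-nucleotide variants, half-site ablations and random human genomic background sequences. Incubation lasted 1 h with ligand-free nuclear receptor dimers in PBS pH 7.4, 2% milk, 0.02% Triton X-100, 1 mM DTT, 0.2 mg/mL BSA and 0.4 mg/ml salmon testes DNA. Antibodies against each partner (one per run) detected bound dimers, and fluorescence scans were regression-normalized. Binding z-scores take the random background probes as reference.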

[2] = test system: PPARg:RXRa IVT, anti-PPARg (NR concentration 270 nM, RXRa partner concentration 90 nM)
Summary of the method: as §1

[3] = test system: PPARg DBDmut:RXRa IVT, anti-PPARg (DBD mutation: PPARg1 K132A/R137A, NR concentration 270 nM, RXRa partner concentration 90 nM)
Summary of the method: as §1

[4] = test system: PPARg DBDmut IVT, anti-PPARg (DBD mutation: PPARg1 K132A/R137A, NR concentration 270 nM)
Summary of the method: as §1

[5] = test system: PPARg homodimer (NR concentration 180 nM)
Summary of the method: as §1

[6] = test system: PXR:RXRa (NR concentration 270 nM, RXRa partner concentration 90 nM)
Summary of the method: as §1

[7] = test system: PXR homodimer (NR concentration 270 nM)
Summary of the method: as §1

[8] = test system: RARa:RXR (NR concentration 270 nM, RXRa partner concentration 90 nM)
Summary of the method: as §1

[9] = test system: RARa homodimer (NR concentration 270 nM)
Summary of the method: as §1

[10] = test system: RARb:RXRa (NR concentration 270 nM, RXRa partner concentration 90 nM)
Summary of the method: as §1

[11] = test system: RARb homodimer (NR concentration 270 nM)
Summary of the method: as §1

[12] = test system: RARg:RXRa (NR concentration 270 nM, RXRa partner concentration 90 nM)
Summary of the method: as §1

[13] = test system: RARg homodimer (NR concentration 270 nM)
Summary of the method: as §1

[14] = test system: RXRa DBDmut IVT, anti-RXR (DBD mutation: RXRa K156A/R161A, NR concentration 90 nM)
Summary of the method: as §1

[15] = test system: RXRa homodimer (NR concentration 180 nM)
Summary of the method: as §1

[16] = test system: THRa:RXRa (NR concentration 90 nM, RXRa partner concentration 90 nM)
Summary of the method: as §1

[17] = test system: THRa homodimer (NR concentration 90 nM)
Summary of the method: as §1

[18] = test system: VDR homodimer (NR concentration 270 nM)
Summary of the method: as §1

Row | Sequence | PBM binding z-score [1] | PBM binding z-score [2] | PBM binding z-score [3] | PBM binding z-score [4] | PBM binding z-score [5] | PBM binding z-score [6] | PBM binding z-score [7] | PBM binding z-score [8] | PBM binding z-score [9] | PBM binding z-score [10] | PBM binding z-score [11] | PBM binding z-score [12] | PBM binding z-score [13] | PBM binding z-score [14] | PBM binding z-score [15] | PBM binding z-score [16] | PBM binding z-score [17] | PBM binding z-score [18]
1 | CACACAGGGTCAGCTAGGCCAGAGTAGGGACGGC | 0.553 | 2.09 | 0.463 | 0.562 | 2.14 | 2.06 | 0.13 | 3.32 | 0.53 | 4.09 | 3.23 | 4.52 | 4.78 | 1.76 | 4.03 | 3.04 | 0.987 | 2
2 | TCATATAGGTAAAGCTGAAAGTCGAACGATATGA | 3.57 | 2.35 | 0.591 | 1.09 | -0.748 | 0.2 | -0.49 | 0.193 | -0.464 | 0.205 | -0.67 | 0.267 | 0.377 | 0.431 | 0.587 | -0.286 | -1.16 | -0.537
3 | AGTCAGAGTTCACTAGGTAACGTAAGATTCAGCT | 2.59 | 4.05 | 1.02 | 0.611 | 2.37 | 4.41 | 3.8 | 2.72 | 0.385 | 3.97 | 2.83 | 4.11 | 4.7 | 4.73 | 3.63 | 1.85 | 0.172 | 5.65
4 | CGTAGTTGGTCAGGAGGTCACACACCGGATATGA | 1.51 | 3.49 | 0.964 | 0.266 | 4.08 | 4.4 | 1.55 | 4.87 | 1.81 | 3.54 | 4.25 | 5.01 | 4.39 | 0.895 | 4.57 | 3.46 | 2.18 | 3.08
5 | CCTACTGCGCCATCAGGTCATTGATATCAACGTT | 0.542 | 1.25 | -0.701 | 0.364 | 1.76 | 1.98 | 0.943 | 2.03 | 0.602 | 1.76 | 2.85 | 1.59 | 1.53 | 1.5 | 1.3 | 3.49 | 3.56 | 2.17
6 | GCATATAGGTAAGACAAGGTGAAAGTCCGATTGT | 3.48 | 2.15 | 0.16 | 0.225 | 0.496 | 0.219 | -0.205 | 1.44 | -0.191 | 0.391 | 0.617 | 0.376 | 0.405 | 0.267 | 0.545 | 3.81 | 0.676 | -0.12
7 | CTACCAAGGTGAATAAGGTCGTTGATTACTATTC | 1.82 | 2.39 | 0.0322 | -0.387 | 0.714 | 2.37 | 2.32 | 2.44 | 0.949 | 1.71 | 2.05 | 1.54 | 1.21 | 1.38 | 1.71 | 3.6 | 2.67 | 2.68
8 | TGAAGGAGGTTAAAGATCAGGGAACGTGGCGTCG | 1 | 2.36 | 0.183 | -0.165 | 1.34 | 1.63 | 0.472 | 2.7 | 0.897 | 1.74 | 1.01 | 1.89 | 0.932 | -0.223 | 3.25 | 1.26 | 0.214 | 0.438
